Data from the supplement of paper PMC10849652.
About 7,900 targets were measured; listed, in parts, are those with a hit and a random draw of the rest. About 0.6% of all pairs of compound and target were hits.

What follows are targets tested with NC1(c2ccc(-c3nc4ccn5c(=O)[nH]nc5c4cc3-c3ccccc3)cc2)CCC1 (assay: log2 fold change, soluble protein after heating vs DMSO (PISA); higher = thermal stabilisation; K562 cells, 10 uM, 30 min; active = over 0.2 and 3.5 SD of the protein, either way, in both replicates (recomputed)).
How it was run: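 Soluble protein was quantified by TMTpro 16plex LC-MS/MS after channel sums were equalised. It was obtained as the supernatant after 21,000xg for 90 min from pooled aliquots of K562 cells (2×10^6 cells/mL, 10 μM compound, 30 min) heated for 3 min across 48°C-58°C and extracted in PBS with 0.5% NP-40 at 4°C. Thermal stability values are relative to control samples and come from duplicates. They are given as log2 fold changes.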

UniProt Q8IY18, sequence (Q8IY18 whole entry, looked up): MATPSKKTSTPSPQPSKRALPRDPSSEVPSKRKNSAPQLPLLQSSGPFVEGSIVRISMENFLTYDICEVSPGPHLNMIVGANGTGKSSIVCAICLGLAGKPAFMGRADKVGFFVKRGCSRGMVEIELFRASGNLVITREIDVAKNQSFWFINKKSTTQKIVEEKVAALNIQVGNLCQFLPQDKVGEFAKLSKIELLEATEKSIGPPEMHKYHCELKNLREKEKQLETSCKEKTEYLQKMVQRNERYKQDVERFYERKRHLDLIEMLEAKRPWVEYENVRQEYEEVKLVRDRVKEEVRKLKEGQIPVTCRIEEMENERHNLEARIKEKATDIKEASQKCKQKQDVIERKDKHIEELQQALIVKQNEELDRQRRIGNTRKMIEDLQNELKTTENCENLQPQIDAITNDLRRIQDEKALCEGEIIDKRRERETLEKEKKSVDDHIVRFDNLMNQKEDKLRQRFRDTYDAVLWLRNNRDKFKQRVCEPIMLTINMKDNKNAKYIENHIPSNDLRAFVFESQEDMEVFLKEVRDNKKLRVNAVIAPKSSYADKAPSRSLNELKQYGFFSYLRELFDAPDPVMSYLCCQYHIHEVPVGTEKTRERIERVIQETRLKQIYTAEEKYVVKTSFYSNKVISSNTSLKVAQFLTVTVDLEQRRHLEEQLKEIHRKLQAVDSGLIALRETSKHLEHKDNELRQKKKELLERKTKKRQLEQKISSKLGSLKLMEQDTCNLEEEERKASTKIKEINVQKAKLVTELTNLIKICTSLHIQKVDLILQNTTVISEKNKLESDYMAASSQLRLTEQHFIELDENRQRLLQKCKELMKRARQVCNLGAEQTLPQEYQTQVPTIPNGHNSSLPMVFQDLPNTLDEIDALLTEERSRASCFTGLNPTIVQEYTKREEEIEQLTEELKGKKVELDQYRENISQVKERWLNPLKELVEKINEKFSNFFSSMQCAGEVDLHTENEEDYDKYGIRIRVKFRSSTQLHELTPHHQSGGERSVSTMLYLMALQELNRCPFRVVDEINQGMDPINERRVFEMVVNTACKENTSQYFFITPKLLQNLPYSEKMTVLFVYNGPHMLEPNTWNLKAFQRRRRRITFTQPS
UniProt Q15833, sequence (Q15833 whole entry, looked up): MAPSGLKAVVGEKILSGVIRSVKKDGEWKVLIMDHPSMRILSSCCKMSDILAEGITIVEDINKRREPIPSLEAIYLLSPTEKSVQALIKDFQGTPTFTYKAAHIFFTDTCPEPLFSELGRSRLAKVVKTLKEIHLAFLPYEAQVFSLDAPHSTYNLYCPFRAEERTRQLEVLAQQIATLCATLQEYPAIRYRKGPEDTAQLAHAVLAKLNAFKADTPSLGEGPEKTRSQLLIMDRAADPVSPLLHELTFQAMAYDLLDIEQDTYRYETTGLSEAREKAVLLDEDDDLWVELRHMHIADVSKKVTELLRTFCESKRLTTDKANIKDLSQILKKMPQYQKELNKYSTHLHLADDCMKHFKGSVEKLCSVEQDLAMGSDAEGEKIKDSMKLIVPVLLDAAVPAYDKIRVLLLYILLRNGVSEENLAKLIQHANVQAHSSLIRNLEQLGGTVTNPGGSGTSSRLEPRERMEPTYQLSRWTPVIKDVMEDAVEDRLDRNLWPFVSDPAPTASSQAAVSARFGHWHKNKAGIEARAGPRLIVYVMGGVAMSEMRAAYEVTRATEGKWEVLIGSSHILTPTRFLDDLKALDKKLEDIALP
UniProt Q9NVC3, sequence (Q9NVC3 whole entry, looked up): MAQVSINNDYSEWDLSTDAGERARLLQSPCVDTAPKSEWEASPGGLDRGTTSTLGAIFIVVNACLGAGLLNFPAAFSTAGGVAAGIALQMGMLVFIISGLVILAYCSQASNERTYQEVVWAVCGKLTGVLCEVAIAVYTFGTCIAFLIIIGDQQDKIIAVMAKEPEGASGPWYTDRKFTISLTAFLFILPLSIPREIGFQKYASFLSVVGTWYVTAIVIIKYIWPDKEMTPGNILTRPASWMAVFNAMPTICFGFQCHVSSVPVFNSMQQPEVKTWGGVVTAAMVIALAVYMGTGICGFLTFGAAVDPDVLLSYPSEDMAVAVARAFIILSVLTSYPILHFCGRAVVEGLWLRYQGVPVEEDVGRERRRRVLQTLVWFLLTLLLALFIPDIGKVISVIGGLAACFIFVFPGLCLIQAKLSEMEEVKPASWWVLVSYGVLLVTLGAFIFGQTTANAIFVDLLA
UniProt Q14849, sequence (Q14849 whole entry, looked up): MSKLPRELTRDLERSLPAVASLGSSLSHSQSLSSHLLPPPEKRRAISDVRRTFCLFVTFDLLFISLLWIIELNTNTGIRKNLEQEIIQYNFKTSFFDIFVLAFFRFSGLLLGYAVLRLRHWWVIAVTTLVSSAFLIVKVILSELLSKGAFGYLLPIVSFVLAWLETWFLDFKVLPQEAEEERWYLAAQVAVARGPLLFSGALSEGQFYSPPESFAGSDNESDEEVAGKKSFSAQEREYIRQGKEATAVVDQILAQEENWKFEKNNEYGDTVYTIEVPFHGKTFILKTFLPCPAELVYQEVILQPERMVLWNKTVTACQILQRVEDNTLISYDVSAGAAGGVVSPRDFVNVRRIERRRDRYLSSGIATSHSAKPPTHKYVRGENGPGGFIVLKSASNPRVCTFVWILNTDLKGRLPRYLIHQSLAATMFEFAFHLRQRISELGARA
UniProt Q8IWA5, sequence (Q8IWA5 whole entry, looked up): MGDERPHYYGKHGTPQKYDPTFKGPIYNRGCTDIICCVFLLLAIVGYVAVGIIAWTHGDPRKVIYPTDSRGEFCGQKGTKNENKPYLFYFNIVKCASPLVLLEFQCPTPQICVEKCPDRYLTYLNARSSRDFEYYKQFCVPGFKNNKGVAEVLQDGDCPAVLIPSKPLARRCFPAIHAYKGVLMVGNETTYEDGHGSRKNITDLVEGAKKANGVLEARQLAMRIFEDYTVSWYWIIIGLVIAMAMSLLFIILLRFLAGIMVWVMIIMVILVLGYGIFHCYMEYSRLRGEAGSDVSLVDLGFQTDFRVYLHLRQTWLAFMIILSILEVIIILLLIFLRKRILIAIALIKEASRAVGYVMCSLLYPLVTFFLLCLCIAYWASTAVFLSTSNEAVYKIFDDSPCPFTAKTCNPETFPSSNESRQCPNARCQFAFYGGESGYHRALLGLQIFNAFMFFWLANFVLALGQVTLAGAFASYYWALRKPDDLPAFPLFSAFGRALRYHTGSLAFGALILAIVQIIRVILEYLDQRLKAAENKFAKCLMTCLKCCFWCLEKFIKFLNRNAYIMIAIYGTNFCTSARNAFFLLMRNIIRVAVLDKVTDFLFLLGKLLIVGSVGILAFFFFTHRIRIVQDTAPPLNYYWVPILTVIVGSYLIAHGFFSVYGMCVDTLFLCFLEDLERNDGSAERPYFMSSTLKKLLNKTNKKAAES
UniProt Q15796, sequence (Q15796 whole entry, looked up): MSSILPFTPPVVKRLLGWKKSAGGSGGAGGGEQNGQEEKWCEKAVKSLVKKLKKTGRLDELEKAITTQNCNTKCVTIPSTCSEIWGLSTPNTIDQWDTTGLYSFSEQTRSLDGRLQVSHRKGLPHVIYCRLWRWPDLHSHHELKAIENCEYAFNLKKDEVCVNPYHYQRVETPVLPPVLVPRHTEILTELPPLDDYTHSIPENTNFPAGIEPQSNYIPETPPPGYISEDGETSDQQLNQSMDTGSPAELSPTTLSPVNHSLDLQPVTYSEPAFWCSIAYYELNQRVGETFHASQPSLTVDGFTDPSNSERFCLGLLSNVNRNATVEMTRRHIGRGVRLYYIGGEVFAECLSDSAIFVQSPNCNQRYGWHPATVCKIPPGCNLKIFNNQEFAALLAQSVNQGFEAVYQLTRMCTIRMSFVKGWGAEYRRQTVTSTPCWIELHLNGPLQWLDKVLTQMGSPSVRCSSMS
UniProt Q13247, sequence (Q13247 whole entry, looked up): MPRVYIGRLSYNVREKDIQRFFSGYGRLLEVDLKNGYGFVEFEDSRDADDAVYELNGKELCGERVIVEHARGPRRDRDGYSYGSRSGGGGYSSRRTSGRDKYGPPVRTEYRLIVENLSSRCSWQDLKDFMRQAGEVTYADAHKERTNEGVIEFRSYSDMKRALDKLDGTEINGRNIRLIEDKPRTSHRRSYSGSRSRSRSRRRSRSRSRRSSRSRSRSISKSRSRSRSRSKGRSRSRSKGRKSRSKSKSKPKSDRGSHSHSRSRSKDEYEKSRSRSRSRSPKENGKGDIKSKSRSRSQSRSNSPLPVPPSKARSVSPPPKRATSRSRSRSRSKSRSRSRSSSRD
UniProt P12931, sequence (P12931 whole entry, looked up): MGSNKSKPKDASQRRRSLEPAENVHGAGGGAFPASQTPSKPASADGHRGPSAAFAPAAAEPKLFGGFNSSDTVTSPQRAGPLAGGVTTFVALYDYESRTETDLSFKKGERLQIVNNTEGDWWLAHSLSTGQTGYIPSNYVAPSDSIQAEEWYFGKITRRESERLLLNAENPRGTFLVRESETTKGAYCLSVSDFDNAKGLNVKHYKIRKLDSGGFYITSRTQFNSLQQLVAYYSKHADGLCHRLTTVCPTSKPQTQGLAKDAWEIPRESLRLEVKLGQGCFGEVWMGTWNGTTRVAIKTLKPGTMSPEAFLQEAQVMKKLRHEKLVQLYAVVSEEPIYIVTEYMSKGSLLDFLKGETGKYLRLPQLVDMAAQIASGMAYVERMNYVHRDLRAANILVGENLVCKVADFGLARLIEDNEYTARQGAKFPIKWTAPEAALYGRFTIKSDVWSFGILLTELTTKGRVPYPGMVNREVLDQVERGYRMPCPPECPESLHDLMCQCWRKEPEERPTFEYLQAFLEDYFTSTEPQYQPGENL

log2 fold change, inactive:
SYNE2 isoform 2 (UniProt Q8WXH0) 0.087
SPAG9 (UniProt O60271) -0.123
SRFBP1 (UniProt Q8NEF9) 0.211
SMC5 (UniProt Q8IY18) -0.083
SLC38A7 (UniProt Q9NVC3) -0.299
SLC30A10 (UniProt Q6XR72) 0.084
TK1 (UniProt K7ERV3) -0.005
SMCHD1 (UniProt A6NHR9) 0.159
SLC44A2 isoform 2 (UniProt Q8IWA5) 0.128
SYNE1 (UniProt Q8NF91) -0.008
TENT5C (UniProt Q5VWP2) 0.006
SRCAP (UniProt Q6ZRS2) 0.001
TBC1D20 isoform 3 (UniProt Q96BZ9) 0.027
STK11IP (UniProt Q8N1F8) -0.285
SMAD2 (UniProt Q15796) 0.005
STXBP2 isoform 3 (UniProt Q15833) -0.12
SPIRE1 (UniProt Q08AE8) 0.063
TGFBR1 isoform 2 (UniProt P36897) -0.041
STK38L (UniProt Q9Y2H1) -0.117
STARD3 (UniProt Q14849) -0.236
SRC isoform 2 (UniProt P12931) 0.049
SRSF6 (UniProt Q13247) 0.191
